Data taken from the supplement of paper PMC6411743.
± gives the standard deviation of the averaged measurements. Targets with the largest changes are over-represented here; the source holds about 6,200 in all.

Compound: Nc1ncnc2c1ncn2[C@@H]1O[C@H](COP(=O)(O)OP(=O)(O)NP(=O)(O)O)[C@@H](O)[C@H]1O [adenylyl imidodiphosphate]
Assay: NP40-soluble protein abundance relative to vehicle (solubility fold change) (ratio); higher = more soluble protein in presence of AMP-PNP
Method in brief: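 Data come from three independent experiments in which Dounce-homogenised Jurkat crude lysate was treated at eight concentrations from 0.1 to 10 mM. Treatment ran 10 min at room temperature and then 3 min at 37 °C, after which 0.8% NP40 and benzonase were added for 60 min at 4 °C before ultracentrifugation. The supernatant underwent TMT labelling and LC-MS/MS, and vsn-normalised intensities were expressed as fold change against the detergent-processed vehicle in each replicate.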

Chain of UniProt Q92804 (Q92804 whole entry): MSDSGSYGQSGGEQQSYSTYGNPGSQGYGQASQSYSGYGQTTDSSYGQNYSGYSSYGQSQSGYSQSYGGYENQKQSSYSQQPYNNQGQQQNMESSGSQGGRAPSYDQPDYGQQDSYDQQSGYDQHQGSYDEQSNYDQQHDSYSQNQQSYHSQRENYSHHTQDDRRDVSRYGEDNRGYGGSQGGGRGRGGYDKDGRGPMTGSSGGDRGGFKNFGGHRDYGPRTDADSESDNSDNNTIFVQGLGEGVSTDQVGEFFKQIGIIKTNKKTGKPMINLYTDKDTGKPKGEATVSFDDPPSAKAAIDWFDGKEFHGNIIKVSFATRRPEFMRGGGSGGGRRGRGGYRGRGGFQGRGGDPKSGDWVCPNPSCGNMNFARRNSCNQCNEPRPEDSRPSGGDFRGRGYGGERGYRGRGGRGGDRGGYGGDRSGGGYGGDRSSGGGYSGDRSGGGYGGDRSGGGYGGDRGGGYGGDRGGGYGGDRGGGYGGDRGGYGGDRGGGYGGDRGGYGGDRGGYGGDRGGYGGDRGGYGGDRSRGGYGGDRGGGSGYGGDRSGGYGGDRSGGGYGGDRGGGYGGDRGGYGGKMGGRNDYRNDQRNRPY
Chain of UniProt Q8IUR0 (Q8IUR0 whole entry): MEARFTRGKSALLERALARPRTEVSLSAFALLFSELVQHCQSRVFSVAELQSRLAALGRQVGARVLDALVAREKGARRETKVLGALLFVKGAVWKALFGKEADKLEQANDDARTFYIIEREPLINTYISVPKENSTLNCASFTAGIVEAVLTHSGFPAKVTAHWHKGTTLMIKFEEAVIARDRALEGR
Chain of UniProt Q5QJE6 (Q5QJE6 whole entry): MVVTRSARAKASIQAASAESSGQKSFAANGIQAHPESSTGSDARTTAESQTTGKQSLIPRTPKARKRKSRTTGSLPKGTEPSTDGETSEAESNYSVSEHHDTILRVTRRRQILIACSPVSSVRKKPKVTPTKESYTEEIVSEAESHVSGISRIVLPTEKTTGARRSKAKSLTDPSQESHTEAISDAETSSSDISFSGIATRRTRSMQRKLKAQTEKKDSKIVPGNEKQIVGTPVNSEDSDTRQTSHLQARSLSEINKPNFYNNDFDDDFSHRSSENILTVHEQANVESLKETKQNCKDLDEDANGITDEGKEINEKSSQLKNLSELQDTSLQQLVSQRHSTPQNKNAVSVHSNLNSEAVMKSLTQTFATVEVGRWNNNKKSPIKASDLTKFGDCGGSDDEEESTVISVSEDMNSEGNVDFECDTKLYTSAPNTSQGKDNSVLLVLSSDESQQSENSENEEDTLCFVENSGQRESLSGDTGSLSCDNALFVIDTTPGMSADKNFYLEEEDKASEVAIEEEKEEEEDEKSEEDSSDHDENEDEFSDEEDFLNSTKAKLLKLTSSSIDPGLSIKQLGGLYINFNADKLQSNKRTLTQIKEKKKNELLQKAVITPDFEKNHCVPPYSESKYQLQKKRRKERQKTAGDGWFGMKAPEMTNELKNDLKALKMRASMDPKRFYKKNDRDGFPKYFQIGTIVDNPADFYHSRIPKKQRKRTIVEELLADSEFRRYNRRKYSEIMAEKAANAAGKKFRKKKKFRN
Chain of UniProt Q8WUB8 (Q8WUB8 whole entry, one chain of several): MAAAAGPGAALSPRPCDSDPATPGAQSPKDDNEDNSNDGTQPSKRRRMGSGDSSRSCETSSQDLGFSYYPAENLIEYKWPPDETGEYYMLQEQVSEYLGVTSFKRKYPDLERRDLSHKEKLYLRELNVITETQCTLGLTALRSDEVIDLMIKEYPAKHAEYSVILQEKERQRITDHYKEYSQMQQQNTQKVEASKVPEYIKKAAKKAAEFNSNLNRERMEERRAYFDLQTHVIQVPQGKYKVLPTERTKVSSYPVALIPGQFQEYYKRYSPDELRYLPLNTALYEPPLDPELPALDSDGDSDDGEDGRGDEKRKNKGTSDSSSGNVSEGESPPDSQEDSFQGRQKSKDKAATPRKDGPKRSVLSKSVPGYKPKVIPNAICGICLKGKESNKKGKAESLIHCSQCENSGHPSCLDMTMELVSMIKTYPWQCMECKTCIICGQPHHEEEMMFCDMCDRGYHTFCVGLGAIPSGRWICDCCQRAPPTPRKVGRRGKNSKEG
Chain of UniProt Q8N8A6 (Q8N8A6 whole entry): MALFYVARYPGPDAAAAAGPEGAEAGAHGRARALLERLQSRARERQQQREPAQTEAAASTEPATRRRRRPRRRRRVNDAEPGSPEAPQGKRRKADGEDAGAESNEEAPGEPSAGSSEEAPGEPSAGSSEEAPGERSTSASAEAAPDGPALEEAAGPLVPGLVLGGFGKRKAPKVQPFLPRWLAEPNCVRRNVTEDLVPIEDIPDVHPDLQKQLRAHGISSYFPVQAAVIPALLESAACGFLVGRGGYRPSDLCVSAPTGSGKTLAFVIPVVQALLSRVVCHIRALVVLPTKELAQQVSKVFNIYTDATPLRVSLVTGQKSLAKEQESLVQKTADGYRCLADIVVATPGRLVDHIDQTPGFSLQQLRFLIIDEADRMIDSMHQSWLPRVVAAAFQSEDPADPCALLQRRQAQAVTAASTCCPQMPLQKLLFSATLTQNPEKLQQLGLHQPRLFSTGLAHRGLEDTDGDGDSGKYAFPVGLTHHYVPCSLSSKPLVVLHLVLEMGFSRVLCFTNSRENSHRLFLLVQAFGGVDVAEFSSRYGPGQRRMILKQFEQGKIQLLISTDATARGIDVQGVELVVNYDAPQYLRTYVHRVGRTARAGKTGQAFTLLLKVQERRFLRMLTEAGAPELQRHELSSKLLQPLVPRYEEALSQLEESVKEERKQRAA
Chain of UniProt Q14444 (Q14444 whole entry): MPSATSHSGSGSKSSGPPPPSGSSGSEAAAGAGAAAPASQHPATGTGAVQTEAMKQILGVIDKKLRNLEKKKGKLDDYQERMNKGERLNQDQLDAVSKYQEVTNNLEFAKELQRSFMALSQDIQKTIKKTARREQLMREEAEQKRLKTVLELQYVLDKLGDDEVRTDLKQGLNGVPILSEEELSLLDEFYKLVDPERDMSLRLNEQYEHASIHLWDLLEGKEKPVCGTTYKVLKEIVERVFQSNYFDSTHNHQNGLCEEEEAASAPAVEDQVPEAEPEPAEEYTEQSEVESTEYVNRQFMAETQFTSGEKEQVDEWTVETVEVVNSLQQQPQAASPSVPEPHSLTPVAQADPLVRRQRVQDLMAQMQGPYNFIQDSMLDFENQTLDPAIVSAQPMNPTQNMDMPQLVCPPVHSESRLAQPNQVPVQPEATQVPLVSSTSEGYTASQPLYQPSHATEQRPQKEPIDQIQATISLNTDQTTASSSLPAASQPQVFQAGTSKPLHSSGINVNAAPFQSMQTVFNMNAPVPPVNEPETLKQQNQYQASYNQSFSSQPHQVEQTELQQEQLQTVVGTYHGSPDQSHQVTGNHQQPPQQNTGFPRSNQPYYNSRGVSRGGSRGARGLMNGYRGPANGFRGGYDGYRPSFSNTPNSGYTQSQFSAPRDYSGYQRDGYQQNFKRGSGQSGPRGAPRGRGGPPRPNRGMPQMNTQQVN
Chain of UniProt Q13825 (Q13825 whole entry): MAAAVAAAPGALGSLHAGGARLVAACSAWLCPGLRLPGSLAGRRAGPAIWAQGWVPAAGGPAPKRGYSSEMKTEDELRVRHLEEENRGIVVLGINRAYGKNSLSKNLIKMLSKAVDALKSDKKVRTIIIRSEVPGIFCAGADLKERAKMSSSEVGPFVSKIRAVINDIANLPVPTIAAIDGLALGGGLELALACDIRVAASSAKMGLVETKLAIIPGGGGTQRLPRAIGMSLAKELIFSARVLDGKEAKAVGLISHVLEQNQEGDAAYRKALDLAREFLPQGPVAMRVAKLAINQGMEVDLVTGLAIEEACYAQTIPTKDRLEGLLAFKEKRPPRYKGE
Chain of UniProt Q13442 (Q13442 whole entry): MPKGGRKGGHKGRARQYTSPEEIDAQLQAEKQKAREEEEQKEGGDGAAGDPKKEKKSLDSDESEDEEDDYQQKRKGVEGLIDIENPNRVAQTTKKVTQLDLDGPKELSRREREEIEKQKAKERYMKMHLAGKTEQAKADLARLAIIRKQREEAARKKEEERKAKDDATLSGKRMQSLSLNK
Chain of UniProt Q7Z7H5 (Q7Z7H5 whole entry): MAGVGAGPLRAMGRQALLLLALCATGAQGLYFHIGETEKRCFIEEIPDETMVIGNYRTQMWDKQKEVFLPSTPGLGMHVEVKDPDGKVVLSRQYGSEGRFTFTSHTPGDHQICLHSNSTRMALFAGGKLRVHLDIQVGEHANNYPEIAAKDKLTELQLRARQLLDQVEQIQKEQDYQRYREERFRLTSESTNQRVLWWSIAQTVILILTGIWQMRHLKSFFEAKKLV
Chain of UniProt Q15599 (Q15599 whole entry): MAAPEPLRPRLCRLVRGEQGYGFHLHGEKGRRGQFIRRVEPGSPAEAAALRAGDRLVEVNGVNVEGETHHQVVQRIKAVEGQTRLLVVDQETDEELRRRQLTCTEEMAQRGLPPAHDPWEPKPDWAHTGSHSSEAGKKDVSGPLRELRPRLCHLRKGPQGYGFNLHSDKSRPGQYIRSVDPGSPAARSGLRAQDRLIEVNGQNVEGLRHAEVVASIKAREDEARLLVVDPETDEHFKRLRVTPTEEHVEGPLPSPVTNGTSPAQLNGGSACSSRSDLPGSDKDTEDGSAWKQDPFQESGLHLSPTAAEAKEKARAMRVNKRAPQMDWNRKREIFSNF
Chain of UniProt Q8N0X4 (Q8N0X4 whole entry): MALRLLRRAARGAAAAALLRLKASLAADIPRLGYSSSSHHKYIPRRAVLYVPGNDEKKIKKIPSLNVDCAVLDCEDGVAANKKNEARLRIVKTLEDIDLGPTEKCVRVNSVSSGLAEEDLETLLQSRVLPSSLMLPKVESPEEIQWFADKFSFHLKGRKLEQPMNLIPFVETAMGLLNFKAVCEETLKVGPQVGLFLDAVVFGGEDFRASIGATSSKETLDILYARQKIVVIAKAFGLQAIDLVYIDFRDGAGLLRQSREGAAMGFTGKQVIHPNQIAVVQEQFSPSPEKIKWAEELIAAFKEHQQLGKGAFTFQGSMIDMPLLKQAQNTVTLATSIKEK

Target	NP40-soluble protein abundance (concentration: 1mM)	NP40-soluble protein abundance (concentration: 2mM)	NP40-soluble protein abundance (concentration: 4mM)	NP40-soluble protein abundance (concentration: 6mM)	NP40-soluble protein abundance (concentration: 8mM)	NP40-soluble protein abundance (concentration: 10mM)
CAND1 (UniProt Q86VP6)	0.971 ± 0.024	0.947 ± 0.03	0.983 ± 0.035	1.01 ± 0.084	1.03 ± 0.044	0.992 ± 0.058
UniProt Q92804|Q92804-2	1.07 ± 0.15	1.15 ± 0.031	1.19 ± 0.17	1.27 ± 0.21	1.32 ± 0.13	1.54 ± 0.23
UniProt Q93073|Q93073-2	0.997 ± 0.026	1.01 ± 0.046	0.978 ± 0.039	0.996 ± 0.013	0.972 ± 0.024	0.971 ± 0.027
UniProt Q7L5Y1|Q7L5Y1-4|Q7L5Y1-5	0.992 ± 0.03	1 ± 0.016	1.007 ± 0.0081	0.99 ± 0.04	1.01 ± 0.013	0.996 ± 0.0075
UniProt Q8WUQ7|Q8WUQ7-2	1.05 ± 0.027	1.05 ± 0.027	1.09 ± 0.03	1.06 ± 0.023	1.06 ± 0.031	1.11 ± 0.063
UniProt Q14444|Q14444-2	1.12 ± 0.041	1.22 ± 0.17	1.16 ± 0.064	1.19 ± 0.13	1.19 ± 0.094	1.25 ± 0.08
PDAP1 (UniProt Q13442)	1.07 ± 0.072	1.17 ± 0.026	1.13 ± 0.048	1.26 ± 0.093	1.24 ± 0.085	1.35 ± 0.12
DHX38 (UniProt Q92620)	1.016 ± 0.0095	1.03 ± 0.037	1.03 ± 0.012	1.01 ± 0.055	1.04 ± 0.034	1.03 ± 0.023
UniProt Q16611|Q16611-2	0.994 ± 0.035	0.952 ± 0.016	0.985 ± 0.043	0.96 ± 0.023	0.974 ± 0.032	0.932 ± 0.026
UniProt Q5T011|Q5T011-5	0.882 ± 0.14	0.91 ± 0.071	0.912 ± 0.076	0.864 ± 0.16	0.809 ± 0.045	0.803 ± 0.056
TMED4 (UniProt Q7Z7H5)	1.017 ± 0.0076	0.973 ± 0.026	0.99 ± 0.032	1.02 ± 0.036	1.02 ± 0.025	1 ± 0.038
UniProt Q15642-2|Q15642-3|Q15642-4|W4VSQ9|M0R0F9	1.09 ± 0.014	1.07 ± 0.036	1.07 ± 0.014	1.04 ± 0.054	1.07 ± 0.025	1.06 ± 0.065
UniProt Q5JTJ3|Q5JTJ3-2|Q5JTJ3-3|X6R5Z6	1.02 ± 0.015	1.04 ± 0.081	0.991 ± 0.038	0.97 ± 0.043	0.943 ± 0.016	0.966 ± 0.046
UniProt Q16698-2|Q16698	1.06 ± 0.085	1.11 ± 0.058	1.19 ± 0.08	1.21 ± 0.014	1.26 ± 0.041	1.25 ± 0.02
UniProt Q13825|Q13825-2	0.995 ± 0.028	1.02 ± 0.025	1.04 ± 0.044	1.03 ± 0.015	1.04 ± 0.057	1.06 ± 0.025
UniProt Q8WWW0|Q8WWW0-2	0.9981 ± 0.0063	0.996 ± 0.033	1.02 ± 0.018	1.03 ± 0.039	1.02 ± 0.029	1.03 ± 0.052
TRAPPC5 (UniProt Q8IUR0)	0.946 ± 0.055	0.933 ± 0.043	0.959 ± 0.073	1.187 ± 0.002	1.18 ± 0.043	1.12 ± 0.13
UniProt Q15599|Q15599-2	1.01 ± 0.046	1.05 ± 0.042	1.04 ± 0.035	1.05 ± 0.038	1.04 ± 0.038	1.03 ± 0.045
EHBP1L1 (UniProt Q8N3D4)	1.06 ± 0.028	1.11 ± 0.099	1.07 ± 0.11	1.02 ± 0.034	1.01 ± 0.059	1.01 ± 0.08
UniProt Q8WUB8|Q8WUB8-2|Q8WUB8-3|S5FZ81	1.01 ± 0.045	1.04 ± 0.034	1.07 ± 0.023	1.11 ± 0.045	1.08 ± 0.051	1.15 ± 0.061
PCGF5 (UniProt Q86SE9)	1.01 ± 0.043	1.01 ± 0.029	1.01 ± 0.065	0.967 ± 0.054	0.974 ± 0.039	0.945 ± 0.036
FIG4 (UniProt Q92562)	1 ± 0.022	1.04 ± 0.024	1.06 ± 0.04	1.02 ± 0.024	0.9942 ± 0.0076	0.9926 ± 0.0034
UniProt Q5F1R6|Q5F1R6-3	1.044 ± 0.0025	1.12 ± 0.041	1.123 ± 0.0067	1.11 ± 0.066	1.09 ± 0.019	1.11 ± 0.035
CLYBL (UniProt Q8N0X4)	1.01 ± 0.016	0.978 ± 0.013	1 ± 0.02	0.982 ± 0.043	0.9692 ± 0.0037	0.9819 ± 0.0062
UniProt Q8NBP0|Q8NBP0-2	0.998 ± 0.019	0.97 ± 0.025	0.9847 ± 0.0052	0.984 ± 0.025	0.992 ± 0.032	0.991 ± 0.027
IQGAP2 (UniProt Q13576)	0.956 ± 0.027	0.935 ± 0.022	0.94 ± 0.051	0.944 ± 0.029	0.926 ± 0.039	0.932 ± 0.038
DDX51 (UniProt Q8N8A6)	1.06 ± 0.018	1.09 ± 0.02	1.15 ± 0.059	1.2 ± 0.038	1.24 ± 0.033	1.423 ± 0.014
UniProt Q8N122|Q8N122-3	1.01 ± 0.031	0.955 ± 0.021	0.985 ± 0.011	0.972 ± 0.013	0.967 ± 0.018	0.994 ± 0.034
DNTTIP2 (UniProt Q5QJE6)	1.1 ± 0.036	1.2 ± 0.022	1.27 ± 0.06	1.34 ± 0.083	1.4 ± 0.12	1.53 ± 0.16
SF3A1 (UniProt Q15459)	1.02 ± 0.022	1.05 ± 0.05	1.02 ± 0.014	1.07 ± 0.031	1.07 ± 0.017	1.09 ± 0.031
